Test results from PubChem BioAssay (NCATS).
Inconclusive results are not listed. Activity calls are given as the source filed them. Unless noted, the call rests on the fitted dose curve; in most records, active means well fitted curve in the direction sought with a large enough effect; inconclusive means small, poorly fitted or top-dose-only effect, or another doubt; inactive means no such curve, though single readings can be large; an effect the other way counts as inactive or inconclusive.

Assays:
[1] = target: Lysosomal acid glucosylceramidase (Homo sapiens) (UniProt P04062); test: Glucocerebrosidase-p2 (AID 348; in the data active means potency below about 10 µM; further: potency means the concentration at half of the fitted maximal effect); conditions: purified GBA, blue fluorogenic substrate, 40 min
Chain of Lysosomal acid glucosylceramidase (Homo sapiens) (P04062 whole entry, looked up): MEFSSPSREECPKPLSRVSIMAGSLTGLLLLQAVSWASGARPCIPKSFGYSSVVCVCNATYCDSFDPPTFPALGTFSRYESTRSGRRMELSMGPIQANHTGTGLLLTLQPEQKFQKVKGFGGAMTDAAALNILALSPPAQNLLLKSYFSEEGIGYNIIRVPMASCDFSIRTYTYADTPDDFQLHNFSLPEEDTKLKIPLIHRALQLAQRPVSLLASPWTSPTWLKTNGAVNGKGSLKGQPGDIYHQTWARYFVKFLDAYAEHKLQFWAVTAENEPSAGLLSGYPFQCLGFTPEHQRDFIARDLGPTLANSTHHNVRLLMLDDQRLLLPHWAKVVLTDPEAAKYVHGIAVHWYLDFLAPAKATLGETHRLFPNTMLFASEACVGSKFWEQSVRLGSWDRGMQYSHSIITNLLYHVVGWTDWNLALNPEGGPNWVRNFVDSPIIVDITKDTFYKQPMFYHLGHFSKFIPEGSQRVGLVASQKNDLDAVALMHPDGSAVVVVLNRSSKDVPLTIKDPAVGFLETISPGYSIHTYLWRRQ
Summary of the method: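 Normal human glucocerebrosidase (0.2 nM) with blue fluorogenic substrate (80 uM final) in citrate/phosphate pH 5.9 with 10mM sodium taurocholate, 0.01% tween-20; 40 min RT, NaOH/glycine stop; fluorescence Ex 365/Em 440; AC50 from a titration from 0.6 nM upwards.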

[2] = AP1 Signaling Pathway (AID 357; active means well fitted curve in either direction with a large enough effect, not every such curve was filed as active;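 further: ME-180 reporter cells stimulated with EGF at its EC50 level; on the % scale 0 is the no-effect control and ±100 the full control effect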); conditions: ME-180 AP-1-bla reporter, EGF-induced, beta-lactamase ratio, 5 h; at 7.69 µM (top of the series) unless noted
Summary of the method: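 AP-1-bla ME-180 cells, Opti-MEM + 0.5% dialyzed FBS, plated overnight 37 °C. Cpd titration + EC50 EGF, 5 h 37 °C. CCF4 2.5 h RT; ex 405, em 460/530 ratio → %activity, AC50.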

[3] = target: Cytochrome P450 1A2 (Homo sapiens) (UniProt P05177); test: p450-cyp1a2 (AID 410; calls by dose curve; further: potency means the concentration at half of the fitted maximal effect); conditions: recombinant CYP1A2, luciferin-ME demethylation, luminescence; series mostly up to 57 µM
Chain of Cytochrome P450 1A2 (Homo sapiens) (P05177 whole entry, looked up): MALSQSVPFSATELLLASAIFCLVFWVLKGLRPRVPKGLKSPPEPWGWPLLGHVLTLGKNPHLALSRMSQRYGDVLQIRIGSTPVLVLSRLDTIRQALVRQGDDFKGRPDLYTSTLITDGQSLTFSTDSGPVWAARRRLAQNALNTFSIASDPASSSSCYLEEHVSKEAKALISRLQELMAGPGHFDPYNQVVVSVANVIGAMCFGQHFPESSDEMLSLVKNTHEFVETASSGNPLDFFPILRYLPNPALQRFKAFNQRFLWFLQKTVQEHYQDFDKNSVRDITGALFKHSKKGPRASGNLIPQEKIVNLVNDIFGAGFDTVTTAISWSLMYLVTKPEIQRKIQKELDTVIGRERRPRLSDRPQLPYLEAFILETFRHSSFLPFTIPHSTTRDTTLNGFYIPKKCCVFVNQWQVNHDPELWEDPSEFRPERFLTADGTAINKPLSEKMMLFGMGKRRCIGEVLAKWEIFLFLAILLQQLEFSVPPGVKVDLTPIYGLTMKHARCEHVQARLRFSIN
Summary of the method: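 Luminescent demethylation readout: Luciferin-ME (100uM, equal to Km) turned over by 20nM CYP1A2 for 60 min at room temperature after NADPH regeneration addition, following 10 min compound preincubation. Normalization used 57 uM furafylline as full inhibition.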

[4] = NFAT Signaling Pathway (AID 444; active means well fitted curve in either direction with a large enough effect, not every such curve was filed as active;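 further: carbachol stimulus at about its EC50 of 1 µM final; on the % scale 0 is the no-effect control and ±100 the full control effect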); conditions: Jurkat NFAT-bla M1, carbachol, beta-lactamase ratio, 5 h; at 7.69 µM (top of the series) unless noted
Summary of the method: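 Jurkat cells with NFAT-driven β-lactamase reporter and co-expressed M1 receptor, stimulated with carbachol (final 1 uM, ~EC50), compound titration, 5 h at 37 °C. CCF4 loaded 1 h at RT; 460/530 nm ratio gave %activity and AC50.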

[5] = Stat Signaling Pathway (AID 446; active means well fitted curve in either direction with a large enough effect, not every such curve was filed as active;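 further: ME-180 cervical cancer cells given 40 pM IL-6 alongside compound; SIE-controlled beta-lactamase reporter measured as 460/530 nm FRET emission ratio; on the % scale 0 is the no-effect control and ±100 the full control effect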); conditions: ME-180 SIE beta-lactamase reporter, IL-6 stimulated, 5 h; at 7.69 µM (top of the series) unless noted
Summary of the method: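 FRET read-out (405 nm excitation, 460/530 nm emission) of a beta-lactamase reporter under a STAT-inducible element in ME-180 cervical carcinoma cells. Cells with compound receive 40 pM IL-6 for 5 h. Values are normalised to AC90 stimulation and AC90 JAK-inhibitor controls.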

[6] = target: Glucocorticoid receptor (Homo sapiens) (UniProt P04150); test: GR-GFP Redistribution (AID 450;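 active means compounds whose dose series gives a full or clear partial fitted curve of increased nuclear translocation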; further: potency means the concentration at half of the fitted maximal effect); conditions: U2OS GR-GFP nuclear translocation, laser cytometry, 2 h
Chain of Glucocorticoid receptor (Homo sapiens) (P04150 whole entry, looked up, the tested form may be a part): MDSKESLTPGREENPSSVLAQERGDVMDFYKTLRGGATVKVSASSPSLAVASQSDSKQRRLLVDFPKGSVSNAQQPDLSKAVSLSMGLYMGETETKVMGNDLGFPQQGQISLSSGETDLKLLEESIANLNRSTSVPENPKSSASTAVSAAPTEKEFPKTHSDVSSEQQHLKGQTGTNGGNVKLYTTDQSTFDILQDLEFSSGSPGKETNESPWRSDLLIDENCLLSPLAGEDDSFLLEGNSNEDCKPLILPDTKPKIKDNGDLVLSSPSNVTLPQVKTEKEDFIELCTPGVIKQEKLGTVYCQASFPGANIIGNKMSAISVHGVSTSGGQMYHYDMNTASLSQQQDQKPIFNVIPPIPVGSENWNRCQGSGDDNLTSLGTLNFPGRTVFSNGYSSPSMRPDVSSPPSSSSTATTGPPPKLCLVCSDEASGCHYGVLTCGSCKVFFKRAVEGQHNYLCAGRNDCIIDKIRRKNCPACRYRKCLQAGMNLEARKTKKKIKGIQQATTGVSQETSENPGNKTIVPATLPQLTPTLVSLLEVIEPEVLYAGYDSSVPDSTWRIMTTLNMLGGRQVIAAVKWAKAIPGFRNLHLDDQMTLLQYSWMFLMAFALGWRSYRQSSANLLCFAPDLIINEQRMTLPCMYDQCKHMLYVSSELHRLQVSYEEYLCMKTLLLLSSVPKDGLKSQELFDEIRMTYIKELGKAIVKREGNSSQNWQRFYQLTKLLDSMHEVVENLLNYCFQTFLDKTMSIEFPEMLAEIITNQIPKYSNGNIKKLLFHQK

[7] = target: Glucocorticoid receptor (Homo sapiens) (UniProt P04150); test: GR-EFC Redistribution (AID 451; calls by dose curve; further: potency means the concentration at half of the fitted maximal effect); conditions: CHO-K1 GR-EFC translocation, beta-gal luminescence, 2 h
Summary of the method: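 CHO-K1 cells expressing nuclear EA and GR-ED fragments of b-gal; compounds titrated up to 46 uM final, 2 h at 37 C. GR nuclear translocation read as complemented b-gal luminescence after 1 h RT detection.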

[8] = target: Mitogen-activated protein kinase 10 (Mus musculus) (UniProt Q61831); test: JNK3 AlphaScreen Assay (AID 530; active means well fitted curve in either direction with a large enough effect, not every such curve was filed as active;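 further: kinase came from lysate of stimulated human HepG2 cells; signal reports phosphorylation of biotinylated GST-cJun 1-79 at Ser73 with 10 µM ATP; on the % scale 0 is the no-effect control and ±100 the full control effect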); conditions: JNK3 lysate, c-Jun phosphorylation; series mostly up to 57.1 µM
Summary of the method: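 Activity was read by AlphaScreen after JNK3-containing HepG2 lysate (cytokine pre-activated) phosphorylated biotinylated GST-cJun with 10 uM ATP at room temperature. Phospho-Ser73 cJun antibody with Protein-A acceptor beads provided detection.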

[9] = target: 3',5'-cyclic-AMP phosphodiesterase 4B (Homo sapiens) (UniProt Q07343); test: qHTS Assay for Inhibitors of PDE-IV (AID 607; active means well fitted activation curve with a large enough effect in the main read-out, with a control signal flat, not every such curve was filed as active; further: % of control where 0% means no effect); conditions: HEK293 ACTOne CNG channel cells, membrane potential fluorescence; series mostly up to 22.9 µM
Chain of 3',5'-cyclic-AMP phosphodiesterase 4B (Homo sapiens) (Q07343 whole entry, looked up): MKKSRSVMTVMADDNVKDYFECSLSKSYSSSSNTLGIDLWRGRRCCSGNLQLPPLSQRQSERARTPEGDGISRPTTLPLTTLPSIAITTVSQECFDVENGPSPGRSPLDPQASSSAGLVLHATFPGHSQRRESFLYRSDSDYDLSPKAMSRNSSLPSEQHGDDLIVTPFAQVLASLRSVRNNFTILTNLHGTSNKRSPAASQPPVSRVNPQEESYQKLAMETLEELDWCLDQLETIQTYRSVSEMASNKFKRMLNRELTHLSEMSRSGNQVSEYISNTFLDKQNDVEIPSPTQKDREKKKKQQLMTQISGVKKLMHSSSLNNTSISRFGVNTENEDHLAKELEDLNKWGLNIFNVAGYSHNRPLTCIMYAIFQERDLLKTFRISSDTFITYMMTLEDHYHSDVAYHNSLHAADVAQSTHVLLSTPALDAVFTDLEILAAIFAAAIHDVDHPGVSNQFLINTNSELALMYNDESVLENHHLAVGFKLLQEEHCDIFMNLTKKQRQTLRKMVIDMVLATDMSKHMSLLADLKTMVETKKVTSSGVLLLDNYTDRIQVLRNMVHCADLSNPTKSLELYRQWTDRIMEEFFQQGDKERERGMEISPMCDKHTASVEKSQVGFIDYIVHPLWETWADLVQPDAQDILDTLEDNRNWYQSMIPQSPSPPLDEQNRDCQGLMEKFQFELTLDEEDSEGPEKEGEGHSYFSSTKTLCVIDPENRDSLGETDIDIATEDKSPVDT
Summary of the method: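 Cell-based read-out of cAMP via a modified cyclic nucleotide-gated channel and membrane potential dye (535/590 nm) in HEK293 cells expressing PDE4 endogenously. Compounds tested up to 22.9 uM final; 100 uM RO 20-1724 reference.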

[10] = target: Cytochrome P450 3A4 (Homo sapiens) (UniProt P08684); test: qHTS Assay for Activators of Cytochrome P450 3A4 (AID 885); conditions: recombinant CYP3A4, Luciferin-PPXE luminescence, 60 min; series mostly up to 57.1 µM; further: nearly all actives have a fitted effect of over 65% in size
Chain of Cytochrome P450 3A4 (Homo sapiens) (P08684 whole entry, looked up): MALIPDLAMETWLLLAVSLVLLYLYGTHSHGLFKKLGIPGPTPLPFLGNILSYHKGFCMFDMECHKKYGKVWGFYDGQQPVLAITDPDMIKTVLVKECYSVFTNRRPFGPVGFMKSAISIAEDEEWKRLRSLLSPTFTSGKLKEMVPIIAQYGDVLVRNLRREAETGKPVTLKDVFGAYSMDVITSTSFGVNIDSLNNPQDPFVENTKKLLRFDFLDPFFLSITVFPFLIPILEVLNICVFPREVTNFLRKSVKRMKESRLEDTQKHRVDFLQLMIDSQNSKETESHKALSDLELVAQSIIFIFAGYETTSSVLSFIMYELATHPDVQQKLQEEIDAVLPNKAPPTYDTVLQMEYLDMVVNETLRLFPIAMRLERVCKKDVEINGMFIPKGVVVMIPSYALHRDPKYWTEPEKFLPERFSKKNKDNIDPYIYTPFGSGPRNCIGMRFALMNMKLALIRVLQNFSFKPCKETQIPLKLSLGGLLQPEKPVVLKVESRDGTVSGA
Summary of the method: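 Luminescent readout of luciferin formed from 25 uM Luciferin-PPXE (KM level) by 20 nM CYP3A4 in 200 mM KPO4, with 60 min NADPH-driven reaction at room temperature after 10 min compound exposure. Ketoconazole (57 uM) defined 100% inhibition.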

[11] = Confirmation and Secondary Assay for Modulators of Hemoglobin Beta Chain Splicing at IVS2 654 locus (AID 910); conditions: HeLa EGFP-654 splicing reporter, GFP fluorescence, 48 h; series mostly up to 38.3 µM;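 further: HeLa cells stably carrying EGFP split by mutant beta-globin IVS2-654 intron; % of control where 0% means no effect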
Summary of the method: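 HeLa cells stably expressing EGFP interrupted by β-globin IVS2-654 intron, seeded overnight in Opti-MEM/2% FCS, then treated 2 days at 37 °C. Restored splicing read as total peak GFP intensity per well by laser scanning cytometry (488 nm excitation, 500–520 nm emission); 500 nM antisense PNA as control.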

[12] = qHTS Assay for Identification of Small Molecule Agonists for Hypoxia Response Element Signaling Pathway (AID 914; active means well fitted activation curve with a large enough effect in the signal ratio, with a control signal flat, not every such curve was filed as active; the % refers to the signal ratio; further: % of control where 0% means no effect); conditions: ME-180 (cervical carcinoma) HRE-bla reporter, beta-lactamase ratio, CoCl2, 17 h; activation: stronger effect = higher value
Summary of the method: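 qHTS titration; ME-180 HRE-bla cells; EC50 CoCl2 co-treatment, 17 h at 37 degrees Celsius; CCF4 dye, ex 405nm, em 460nm and 530nm; %Activity from ratio; AC50.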

[13] = Confirmation and Secondary Assay for Modulators of Hemoglobin Beta Chain Splicing at IVS2 705 locus (AID 930); conditions: HeLa EGFP-705 splicing reporter, GFP fluorescence, 48 h; series mostly up to 38.3 µM;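 further: HeLa cells stably expressing the EGFP-705 splicing reporter; GFP fluorescence per well restored by corrected splicing of the IVS2-705 intron in EGFP; % of control where 0% means no effect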
Summary of the method: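 Secondary splice-site specificity test uses HeLa expressing CMV-driven EGFP interrupted by IVS2-705; cells were treated 2 days at 37C with 500 nM antisense PNA as positive control.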

[14] = qHTS Assay for Lipid Storage Modulators (AID 1519; calls by dose curve); conditions: Drosophila S3 cells, BODIPY lipid droplet/cell ratio, laser cytometry, cells loaded with oleic acid; for activity change, negative = inhibition: at 57.5 µM (top of the series)
Summary of the method: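 Cells seeded at 5,000 per well were treated with compounds over a concentration series and loaded with oleic acid (400 uM, as added). Lipid droplet fluorescence (488 nm excitation, 500-530 nm channel) was read by laser-scanning cytometry and normalized to 20 uM Triacsin C.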

[15] = target: Ubiquitin carboxyl-terminal hydrolase 1 (Homo sapiens) (UniProt O94782); test: Inhibitors of USP1/UAF1: Pilot qHTS (AID 504865); conditions: purified USP1/UAF1, Ub-rhodamine cleavage fluorescence; series mostly up to 54.9 µM;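 further: rhodamine fluorescence freed from ubiquitin-rhodamine substrate followed over time; top concentration of the series differs between compounds; on the % scale 0 is the no-effect control and ±100 the full control effect; nearly all actives have a fitted effect of over 35% in size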
Chain of Ubiquitin carboxyl-terminal hydrolase 1 (Homo sapiens) (O94782 whole entry, looked up): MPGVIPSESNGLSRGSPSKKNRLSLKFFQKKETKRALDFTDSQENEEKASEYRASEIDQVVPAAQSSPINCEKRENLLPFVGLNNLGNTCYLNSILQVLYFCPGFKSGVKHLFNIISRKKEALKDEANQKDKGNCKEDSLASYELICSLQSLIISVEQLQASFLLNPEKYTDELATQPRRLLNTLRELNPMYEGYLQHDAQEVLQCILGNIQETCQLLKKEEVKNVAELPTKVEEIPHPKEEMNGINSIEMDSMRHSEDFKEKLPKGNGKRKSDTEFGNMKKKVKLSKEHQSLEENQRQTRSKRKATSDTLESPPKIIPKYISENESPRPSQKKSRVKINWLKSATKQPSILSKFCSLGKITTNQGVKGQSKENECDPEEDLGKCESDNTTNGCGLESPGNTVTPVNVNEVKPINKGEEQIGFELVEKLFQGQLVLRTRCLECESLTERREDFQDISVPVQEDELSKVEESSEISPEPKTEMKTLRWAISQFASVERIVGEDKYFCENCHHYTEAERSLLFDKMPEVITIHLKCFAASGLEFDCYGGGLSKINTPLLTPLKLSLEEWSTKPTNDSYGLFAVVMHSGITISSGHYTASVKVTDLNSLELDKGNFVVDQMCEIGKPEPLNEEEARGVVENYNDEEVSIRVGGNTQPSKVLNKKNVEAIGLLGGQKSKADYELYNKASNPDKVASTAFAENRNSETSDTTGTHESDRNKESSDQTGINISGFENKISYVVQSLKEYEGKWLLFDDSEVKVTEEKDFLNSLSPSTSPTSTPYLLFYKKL
Summary of the method: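 USP1/UAF1 complex at 1 nM preincubated 15 min at room temperature with compound, then Ub-Rho substrate added at 150 nM final. Fluorescence (480/540 nm) read kinetically in 50 mM HEPES pH 7.8, 0.5 mM EDTA, 1 mM TCEP, 0.1 mg/ml BSA, 0.01% Tween-20.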

[16] = Primary qHTS for small molecule stabilizers of the endoplasmic reticulum resident proteome: Secreted ER Calcium Modulated Protein (SERCaMP) assay (AID 1508630); conditions: SH-SY5Y GLuc-SERCaMP (Gaussia luciferase released on ER calcium loss) secretion, thapsigargin, luminescence; series mostly up to 38.4 µM; further: on the % scale 0 is the no-effect control and ±100 the full control effect
Summary of the method: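 The SH-SY5Y reporter protocol was run at 3 concentrations up to 38.3 uM (primary) or 11 concentrations (follow-up): 16 h compound, 100 nM thapsigargin for 4 h, then extracellular luciferase luminescence.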

[17] = target: Cytochrome P450 3A4 (Homo sapiens) (UniProt P08684); test: qHTS Assay for Inhibitors and Substrates of Cytochrome P450 3A4 (AID 884); conditions: recombinant CYP3A4, Luciferin-PPXE luminescence; series mostly up to 57.1 µM; further: on the % scale 0 is the no-effect control and ±100 the full control effect; nearly all actives have a fitted effect of over 50% in size
Summary of the method: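 Luminescent readout of luciferin produced by CYP3A4 (20 nM) dealkylation of Luciferin-PPXE, 25 uM (its KM). NADPH-driven reaction ran 60 min at RT after 10 min compound preincubation; data scaled to 57 uM ketoconazole as 100% inhibition.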

[18] = target: Cytochrome P450 2C19 (Homo sapiens) (UniProt P33261); test: qHTS Assay for Inhibitors and Substrates of Cytochrome P450 2C19 (AID 899); conditions: recombinant CYP2C19, luciferin-H EGE luminescence; series mostly up to 57.1 µM; further: potency means the concentration at half of the fitted maximal effect; nearly all actives have a fitted effect of over 60% in size
Chain of Cytochrome P450 2C19 (Homo sapiens) (P33261 whole entry, looked up): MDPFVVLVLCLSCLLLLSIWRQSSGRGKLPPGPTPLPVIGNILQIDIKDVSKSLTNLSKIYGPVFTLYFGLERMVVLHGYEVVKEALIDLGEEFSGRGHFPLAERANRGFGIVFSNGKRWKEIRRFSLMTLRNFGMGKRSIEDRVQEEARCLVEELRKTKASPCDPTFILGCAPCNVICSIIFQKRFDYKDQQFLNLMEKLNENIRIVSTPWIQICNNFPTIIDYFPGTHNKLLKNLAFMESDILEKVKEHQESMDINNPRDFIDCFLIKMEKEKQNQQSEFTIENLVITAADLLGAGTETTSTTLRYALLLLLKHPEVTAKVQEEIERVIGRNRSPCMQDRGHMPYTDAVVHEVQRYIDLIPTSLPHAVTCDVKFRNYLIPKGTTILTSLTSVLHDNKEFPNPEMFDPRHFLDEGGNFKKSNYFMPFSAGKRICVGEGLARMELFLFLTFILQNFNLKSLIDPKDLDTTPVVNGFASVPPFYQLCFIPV
Summary of the method: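 5 nM human CYP2C19 with 10uM Luciferin-H EGE (at KM) in 50mM KPO4, compound preincubated 10 min at 37C, then NADPH regeneration for 60 min at 37C. Luciferin read by luminescence after detection reagent; normalized to 57uM ketoconazole as full inhibition.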

[19] = measured here: cell count channel max response
[20] = measured here: lipid channel max response

COCCNc1nc(-c2ccccc2CN(C)C)nc2ccccc12
2.38%: max response [14, 19]
active: Potency [3] 10 µM
6.21%: max response [14, 20]
inactive: Potency [1] > 11.4 µM | activity change, negative = inhibition [2] 4.08% | activity change, negative = inhibition [4] -0.773% | activity, negative = inhibition [5] 10% | Potency [6] > 46 µM | Potency [7] > 46 µM | outcome [8] | Potency [9] | Potency [10] | outcome [11] | activation [12] 2.67% | outcome [13] | activity change, negative = inhibition [14] 3.16% | Potency [15] | Potency [16]

COCCNc1cc(-c2ccccc2C(F)(F)F)ncn1
16.6%: max response [14, 19]
25.3%: max response [14, 20]
active: Potency [3] 15.8 µM | Potency [18] 7.94 µM
inactive: Potency [1] > 11.4 µM | activity change, negative = inhibition [2] 1.05% | activity change, negative = inhibition [4] 1.43% | activity, negative = inhibition [5] 11% | Potency [6] > 46 µM | Potency [7] > 46 µM | outcome [8] | Potency [9] | Potency [17] | outcome [11] | outcome [13] | activity change, negative = inhibition [14] 7.86% | Potency [15] | Potency [16]

c1cncc(CNc2cc(-c3ccc4c(c3)OCO4)ncn2)c1
18.9%: max response [14, 20]
inactive: Potency [1] > 11.4 µM | activity change, negative = inhibition [2] -7.3% | activity change, negative = inhibition [4] 11.5% | activity, negative = inhibition [5] 3.19% | Potency [6] > 46 µM | Potency [7] > 46 µM | outcome [8] | Potency [9] | outcome [11] | outcome [13] | activity change, negative = inhibition [14] 11.7% | Potency [15] | Potency [16]
14%: max response [14, 19]
active: Potency [3] 0.251 µM

FC(F)(F)c1ccccc1-c1cc(N2CCNCC2)ncn1
24.8%: max response [14, 20]
inactive: Potency [1] > 11.4 µM | activity change, negative = inhibition [2] 10.3% | activity change, negative = inhibition [4] 5.38% | activity, negative = inhibition [5] 3.09% | Potency [6] > 46 µM | Potency [7] > 46 µM | outcome [8] | Potency [9] | outcome [11] | outcome [13] | activity change, negative = inhibition [14] 9.89% | Potency [15] | Potency [16]
active: Potency [3] 5.01 µM
13.9%: max response [14, 19]

CN(C)c1ncnc2ccc(-c3ccccc3C#N)cc12
23.3%: max response [14, 20]
active: Potency [3] 0.398 µM
15.4%: max response [14, 19]
inactive: Potency [1] > 11.4 µM | activity change, negative = inhibition [2] -24% | activity change, negative = inhibition [4] 20.3% | activity, negative = inhibition [5] 18.9% | Potency [6] > 46 µM | Potency [7] > 46 µM | outcome [8] | Potency [9] | Potency [10] | outcome [11] | outcome [13] | activity change, negative = inhibition [14] 8.38% | Potency [15] | Potency [16]

COCCNc1ccnc(-c2cccc(NS(C)(=O)=O)c2)n1
25.9%: max response [14, 20]
inactive: Potency [1] > 11.4 µM | activity change, negative = inhibition [2] -8.74% | activity change, negative = inhibition [4] 12.6% | activity, negative = inhibition [5] -1.1% | Potency [6] > 46 µM | Potency [7] > 46 µM | outcome [8] | Potency [9] | Potency [10] | outcome [11] | outcome [13] | activity change, negative = inhibition [14] 9.23% | Potency [15] | Potency [16]
active: Potency [3] 2 µM
14.8%: max response [14, 19]
